Bioassay records: PubChem BioAssay, National Center for Advancing Translational Sciences (NCATS)
Giardia kill = kills Giardia lamblia | AID 540267 | 0.15% of 340,000 active | activity change, % at 7.66 µM, hits read low | Giardia lamblia trophozoite viability; in the data active means activity change below about -80%; inconclusive means between about -30% and that limit;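 further: parasites exposed to compound for two days anaerobically before the ATP read; on the % scale 0 is the no-effect control and ±100 the full control effect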
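Giardia trophozoites, 100 cells per well, were exposed to compounds for 48 hrs at 37 deg C under anaerobic conditions; viability was then read as ATP content by bioluminescence after 15-30 min at room temperature.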
VP16 counter = counter-screen for ROR gamma inhibitors: Gal4-VP16 reporter. Drosophila S2 Gal4-VP16 UAS-luciferase, luminescence, 20 h. Potency, µM (series often up to 53.6 µM), for the others: top-dose activity, negative = inhibition, hits mostly inhibitors. 3.5% of 310,000 active. AID 2546;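 further: Gal4-VP16 expression switched on by copper sulfate through the metallothionein promoter; potency means the concentration at half of the fitted maximal effect; on the % scale 0 is the no-effect control and ±100 the full control effect; nearly all actives have a fitted effect of over 50% in size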
BRCA1 expr up = BRCA1 expression activation. MCF7-BRCA1-FFLuc reporter, luminescence, 48 h; response scale: scaled: vehicle 0%, 10 µM genistein 100%. Potency, µM (highest dose often 46.1 µM), for the others: at the highest dose activation, actives largely listed as activators. 1.1% of 380,000 active; further: potency means the concentration at half of the fitted maximal effect; nearly all actives have a fitted effect of over 80% in size
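MCF7-BRCA1-FFLuc cells, 2000/well in phenol-red-free MEM, attached 2 h then treated 48 h at 37 C. Luciferase luminescence read 15 min after reagent; normalized to genistein maximum activation (10microM) and DMSO, concentration-response fitted.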
RORg inh = ROR gamma (mouse) transcription inhibition; Potency, µM (series often up to 53.6 µM), inactives show at the highest dose activity change, negative = inhibition, most hits filed as inhibitors; P51450; Drosophila S2 Gal4-RORgamma UAS-luciferase reporter, 20 h; 5.4% of 310,000 active; further: potency means the concentration at half of the fitted maximal effect; on the % scale 0 is the no-effect control and ±100 the full control effect; nearly all actives have a fitted effect of over 60% in size
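Read-out: Photinus luciferase luminescence; inhibitors lower reporter signal. Insect Schneider cells with Gal4-ROR gamma fusion under metallothionein promoter, UAS reporter; 700 uM final copper sulfate induction, 20 hr, ambient temperature.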
ELG1 DNA repair = ELG1-dependent DNA repair inhibition. 2.3% of 330,000 active. HEK293T ELG1-luciferase reporter, luminescence, 16 h; DNA damage induced by 5-fluorouridine. Potency, µM (series often up to 46.1 µM), without a hit: at the highest dose activity change, negative = inhibition, hits mostly inhibitors; further: potency means the concentration at half of the fitted maximal effect; on the % scale 0 is the no-effect control and ±100 the full control effect; nearly all actives have a fitted effect of over 55% in size
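HEK293T cells expressing luciferase-tagged ELG1 (2,000/well) received 5-Fluorouridine plus compound or DMSO for 16 hr at 37 °C. Luciferase was read by ONE-Glo luminescence after 30 min at room temperature.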
p53 reactivator = re-activators of mutant p53; 0.063% of 320,000 active; Potency, µM (highest dose often 92.2 µM), without a hit: top-dose activity change, positive = activation, actives largely listed as activators; H1299 p53-A138V BP100-luciferase reporter, luminescence, 24 h; further: potency means the concentration at half of the fitted maximal effect; % of control where 0% means no effect; nearly all actives have a fitted effect of over 45% in size
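p53-null H1299 cells stably carrying temperature-sensitive p53-A138V and a BP100-luciferase reporter were pinned with compounds (4-point, 1:5 series) and held 24 hrs at 37 deg C. Luminescence was read 10 min after detection reagent.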
ELG1 FLuc counter = luciferase inhibition in cell-free luciferin readout for ELG1 hits; shares compounds with ELG1 DNA repair; cell-free firefly luciferase luminescence counter-screen, ViewLux; Potency, µM (highest dose often 46.1 µM), without a hit: at the top dose activity change, negative = inhibition, usual class: inhibitors; 3% of 350 active; further: potency means the concentration at half of the fitted maximal effect; on the % scale 0 is the no-effect control and ±100 the full control effect
ELG1-Luc inh = confirmation of human ELG1-dependent DNA repair inhibitors; shares compounds with ELG1 DNA repair; HEK293T ELG1-luciferase levels, luminescence; cells co-treated with 5-fluorouridine; Potency, µM (titrated, usually from 46.1 µM), for the others: top-dose activity change, negative = inhibition, usual class: inhibitors; 68% of 670 active; further: potency means the concentration at half of the fitted maximal effect; on the % scale 0 is the no-effect control and ±100 the full control effect; nearly all actives have a fitted effect of over 55% in size
ELG1 MMS Luc = inhibits ELG1-dependent repair under MMS stimulation in HEK293T cells; shares compounds with ELG1 DNA repair; Potency, µM (series often up to 46.1 µM), inactives show at the highest dose activity change, negative = inhibition, hits mostly inhibitors; HEK293T luciferase-tagged ELG1 level, MMS stimulated; 53% of 670 active; further: potency means the concentration at half of the fitted maximal effect; on the % scale 0 is the no-effect control and ±100 the full control effect; nearly all actives have a fitted effect of over 60% in size
ELG1 5-FU = confirmation of ELG1 repair inhibitors: viability with 5FU; shares compounds with ELG1 DNA repair; cell viability with 5-FU, ELG1-dependent repair; Potency, µM (highest dose often 46.1 µM), without a hit: at the top dose activity change, negative = viability loss, actives largely listed as cytotoxic; 670 tested, under 10 active;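 further: ELG1-luc HEK293T cells cotreated with 5-fluorouridine at 10 µM final; potency means the concentration at half of the fitted maximal effect; viability measured 16 h after compound addition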
ELG1 MMS cell = confirmation of ELG1 repair inhibitors: viability with MMS; shares compounds with ELG1 DNA repair; 33% of 670 active; Cell viability with MMS, ELG1-dependent DNA repair; Potency, µM (titrated, usually from 46.1 µM), without a hit: at the highest dose activity change, negative = viability loss, most hits filed as cytotoxic;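 further: ELG1-luc HEK293T cells co-treated with 10 µM MMS; potency means the concentration at half of the fitted maximal effect; viability read 16 h after compound addition; on the % scale 0 is the no-effect control and ±100 the full control effect; nearly all actives have a fitted effect of over 60% in size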
ELG1 unstim viab = unstimulated viability counter-screen for ELG1 repair hits | shares compounds with ELG1 DNA repair | cell viability counter-screen, unstimulated, luminescence | 8% of 900 active | AID 624252 | Potency, µM (highest dose often 45.9 µM), for the others: at the highest dose activity change, negative = loss of viability, usual class: cytotoxic;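 further: potency means the concentration at half of the fitted maximal effect; compound exposure lasted 16 hours before reading; on the % scale 0 is the no-effect control and ±100 the full control effect; nearly all actives have a fitted effect of over 55% in size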
FLuc biochem = inhibits purified firefly luciferase, counter-screen for ELG1 hits. purified firefly luciferase, luminescence counter-screen. Potency, µM (highest dose often 57.5 µM), for the others: at the top dose activity, negative = inhibition, hits mostly inhibitors. 10% of 350 active. shares compounds with ELG1 DNA repair; further: potency means the concentration at half of the fitted maximal effect; on the % scale 0 is the no-effect control and ±100 the full control effect
* = called active by the depositor; ? = inconclusive; nt = no result shown; [ ] = dose if it differs, or a comment. Hits are enriched below; roughly 7.6% of the tested compounds scored in any of these assays. Unless noted, the call rests on the fitted dose curve; in most records, active means well fitted curve in the direction sought with a large enough effect; inconclusive means small, poorly fitted or top-dose-only effect, or another doubt; inactive means no such curve, though single readings can be large; an effect the other way counts as inactive or inconclusive.

SMILES	Giardia kill	VP16 counter	BRCA1 expr up	RORg inh	ELG1 DNA repair	p53 reactivator	ELG1-Luc inh	ELG1 MMS Luc	ELG1 5-FU	ELG1 MMS cell	ELG1 unstim viab	others
COc1cnc(-c2ccccn2)nc1Sc1ccc(Cl)cc1	5	5.6µM*	4%	5.6µM*	0.37µM*	-1%	28µM*	?	15%	-12%	-11%	ELG1 FLuc counter=5%;FLuc biochem=-7%
CC1CN(S(=O)(=O)c2ccc(C(=O)NCCCn3ccnc3)cc2)CC(C)O1 (stereo not drawn)	1	-5%[10 µM]	11%	19%	0.73µM*	-3%	5%	0.028µM*	-3%	0.032µM*	?	ELG1 FLuc counter=?;FLuc biochem=-7%
CC(=NNC(=O)c1ccncc1)c1ccc(O)cc1O	12	nt	-73%	nt	nt	nt	nt	nt	nt	nt	nt
CC1CCc2nc(NC(=O)c3ccc(S(=O)(=O)N4CCCc5ccccc54)cc3)sc2C1 (stereo not drawn)	-9	-20%	-41%	6.3µM*	2.9µM*	-9%	?	2.5µM*	8%	2.8µM*	?
CCCCCCCCCCCCCCCCn1cc[n+](CC(C)=O)c1	4	-6%[10 µM]	-63%	?	0%	0%	nt	nt	nt	nt	nt
COc1ccc(-c2csc(NC(=O)c3ccc(OCC(=O)N4CCOCC4)c(OC)c3)n2)cc1OC	0	-10%	-73%	0%	4.6µM*	5%	4µM*	14µM*	?	25µM*	16µM*
CCc1ccc(C2c3[nH]c4ccccc4c3CCN2C(=O)c2cc(C)nn2C)cc1 (stereo not drawn)	-20	-9%	-62%	19%	?	4%	11µM*	20µM*	?	?	?
O=c1[nH]c(CSc2nnnn2-c2ccc(Cl)cc2)nc2ccccc12	-3	-6%	-13%	-36%	-14%	-7%	nt	nt	nt	nt	nt
COC(=O)c1ccc(C(=O)OC)c(NC(=S)N2CCN(c3ccccc3F)CC2)c1	-4	-3%	-6%	?	-3%	-4%	nt	nt	nt	nt	nt
